# Pf growth 48h – Primary qHTS for delayed death inhibitors of the malarial parasite plastid, 48 hour incubation; P. falciparum luciferase growth in erythrocytes, 48 h; Potency, µM (top dose mostly 28.7 µM), actives largely listed as inhibitors; 5.9% of 310,000 active; AID 504832, 2011
#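 A one-generation exposure of luciferase-tagged malaria parasites in RPMI 1640/Albumax erythrocyte culture, 37 C and 5% CO2. Inhibition is inferred from decreased luminescence after adding detection reagent.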
# Cycloheximide cs – Cycloheximide Counterscreen for Small Molecule Inhibitors of Shiga Toxin. cell reporter, cycloheximide protein synthesis inhibition counterscreen. max response, %. 12% of 300,000 active. AID 2314, 2010; in the data active means max response mostly above about 13%, no sharp cut-off; inactive means mostly below about 14%; further: read at 38.3 µM for the half of the compounds with a filed dose
# Pf growth 96h – Primary qHTS for delayed death inhibitors of the malarial parasite plastid, 96 hour incubation; P. falciparum luciferase reporter growth, 96 h; Potency, µM (highest dose often 28.7 µM), most hits filed as inhibitors; 6.9% of 320,000 active
#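 Cell-based qHTS: luciferase-tagged P. falciparum in erythrocytes (2% hematocrit, 0.05% parasitemia final) incubated with compounds for 96 hours, 37 C, 5% CO2; luciferase detection reagent then added and luminescence measured.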
# NS1 inh – qHTS Assay for Inhibitors of Influenza NS1 Protein Function. Potency, µM (highest dose often 46.1 µM). 0.4% of 270,000 active; calls by dose curve; further: actives are rising curves; nearly all actives have a fitted effect of over 50% in size
#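 Recovery from NS1-induced slow growth read by OD600 in budding yeast switched to galactose assay medium (pH 6.0, -URA) at 1:100 dilution. Compound 23 nl per well; the matching strain lacking NS1 serves as control.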
# Shiga toxin inh – A qHTS for Small Molecule Inhibitors of Shiga Toxin | Vero cells, Shiga toxin protein synthesis inhibition reporter | inhibition, % at 38.7 µM | 9.2% of 290,000 active; in the data active means inhibition mostly above about 28%, no sharp cut-off; inactive means mostly below about 43%
# Numbers stand for hits; - = inactive; ? = inconclusive; . = no result shown; + = active, no number. Shown are actives, neighbours in structure and some others; about 21% of the full set was active somewhere. Unless noted, the call rests on the fitted dose curve; in most records, active means well fitted inhibition curve with a large enough effect; inconclusive means small, poorly fitted or top-dose-only effect, or another doubt; inactive means no such curve, though single readings can be large or run the other way.
SMILES,Pf growth 48h,Cycloheximide cs,Pf growth 96h,NS1 inh,Shiga toxin inh
CC(=O)Cc1cc(O)c2ccccc2c1OC(=O)c1ccc(Br)cc1,2.9µM,-,5.9µM,-,-
CN(C)c1ccc(-c2noc(C3CCN(C(=O)Nc4ccc(Cl)cc4)CC3)n2)cc1,?,16,?,-,52
Cc1nc(-c2cccc(NC(=O)c3cccs3)c2)cs1,?,16.5,?,-,-
C=CCNc1nc(-c2ccc(Cl)cc2)cs1,-,63.5,.,-,130.4
O=C(Nc1ccc(F)cc1)/C(Cl)=C/c1ccccc1,-,40,-,-,62
Cc1nc2ccccc2c(=O)n1/N=C/c1ccccc1O,-,37,-,-,88
CC(NC(=S)Nc1ccc([N+](=O)[O-])cc1)c1ccncc1 (centres undefined),?,-,-,-,-
O=C(O)/C=C/c1coc2ccc(F)cc2c1=O,-,23.2,-,-,+
COc1cc(C(=O)NCC(c2ccco2)N2CCCC2)ccc1OCc1c(C)noc1C (centres undefined),12µM,-,?,-,-
COc1ccc(-c2nnc(N3CCCCC3)c3ccccc23)cc1,?,-,?,-,-
O=C(CC(C(=O)O)C1CCCO1)NCc1ccccc1 (centres undefined),-,-,-,-,-
CCN(CC)C(=O)Cn1cc(C(=O)C(=O)N(CC)C2CCCCC2)c2ccccc21,-,-,?,-,-
Cc1nn(C2CCS(=O)(=O)C2)c(C)c1CN(C)C(=O)c1cccc(Cl)c1 (centres undefined),?,.,-,.,.
CCOC(=O)C1=C(C)NC(SCC(=O)O)=NC1c1ccccc1 (centres undefined),?,-,?,?,-
Cn1cc([N+](=O)[O-])c(C(=O)Nc2nccs2)n1,-,30.4,-,-,-
COc1cc(/C=C/C(=O)O)cc(S(=O)(=O)Nc2ccc3[nH]c(=O)[nH]c3c2)c1OC,-,-,-,-,-
CCOC(=O)N1C2C=C(C)[C@@H]2[C@@H]2CC(=O)N21 (some centres undefined),-,-,-,-,-
CCOC(=O)c1c(/N=C/c2ccc(O)cc2O)sc2c1CCC2,-,-,?,-,-
S=C=Nc1cccc(C2(N3CCCCC3)CCCCC2)c1,2.6µM,.,1.7µM,.,.
Clc1ccc(C2=Nn3c(Cn4nnc5ccccc54)nnc3SC2)cc1,?,-,-,-,-
COC(=O)c1cccc(NC(=O)Nc2ccc(Cl)c(Cl)c2)c1,?,38,?,-,59
Cc1nc2ccccc2nc(C)c1=NOCc1ccc(C#N)cc1,-,28.9,?,-,66.5
COc1ccc(/C=N/n2c(N)nc(-c3ccccc3)c2-c2ccccc2)cc1,?,31,?,-,86
CC1Cc2ccccc2N1S(=O)(=O)c1cnc[nH]1 (centres undefined),-,-,?,-,-
CNC(=O)COc1coc(CN2CCN(c3ccccc3)CC2)cc1=O,-,-,-,-,-
SMILES,Pf growth 48h,Cycloheximide cs,Pf growth 96h,NS1 inh,Shiga toxin inh
O=C(NCCCCC(NC(=O)C1CCCCC1)C(=O)O)c1ccccc1 (centres undefined),?,-,8.28µM,-,-
O=C1c2cnc3nc(SCc4ccc(Cl)cc4)nn3c2CC2c3ccccc3CCN12 (centres undefined),-,-,-,-,-
COCCOC(=O)c1[nH]c2c(c1C)C(=O)CC(c1cc(OC)c(OC)c(OC)c1)C2 (centres undefined),5.22µM,-,9.28µM,-,-
N=c1c2c3c(sc2nc2n1CCCCC2)CCCCC3,-,32,?,-,73
N#Cc1ccsc1NC(=O)c1cccc([N+](=O)[O-])c1,-,23,-,.,52
Oc1cccc(Nc2nc(O)c(/C=C3\C=Nc4ccccc43)s2)c1,-,52,-,-,94
COc1ccc(C(=O)NCCCNC(=O)c2cnccn2)cc1Br,?,-,?,-,-
COc1cccc(-c2nnn(C/C(N)=N/O)n2)c1,-,37,2.3µM,-,-
COc1ccc(NC(=O)CCSc2nnnn2C)cc1,-,25,?,.,-
Cc1ccc(N2CC(C(=O)Nc3nnc(SCC(N)=O)s3)CC2=O)cc1C (centres undefined),-,-,-,-,-
COc1ccc(-c2nn(-c3ccccc3)cc2CNC(=O)c2cccc([N+](=O)[O-])c2)cc1,?,15.1,?,-,-
CCOc1ccc(NC(=O)CCC(=O)c2ccc(OC)cc2)cc1,-,-,-,-,-
COc1ccc(S(=O)(=O)N2CCN(Cc3cccc(Cl)c3)CC2)cc1,-,-,-,-,-
c1ccc(-c2noc(-c3ccncc3)n2)nc1,-,34,-,-,-
Cc1nn2c(NC(C)C)c3c(nc2c1-c1ccccc1)CCC3,?,-,?,-,-
C=C1CC[C@H](O)C/C1=C/C=C1\CCC[C@]2(C)[C@@H]([C@H](C)CCCC(C)(C)O)CC[C@@H]12,?,.,-,.,.
COCCCNC(=O)/C(C#N)=C/c1c(N2CCN(c3ccccc3)CC2)nc2ccccn2c1=O,?,-,?,-,-
CN1C(=O)C(=Cc2ccc(OCC(=O)Nc3ccccc3)cc2)C(=O)N(C)C1=O,-,49.7,-,-,75.1
COc1ccc(S(=O)(=O)N2CCCCCC2)cc1N,-,-,-,-,-
BrC(=C\c1ccccc1)/C=N/Nc1nc(N2CCOCC2)nc(N2CCOCC2)n1,7.4µM,-,?,-,-
CC(=O)Nc1cccc(-n2nnc(SCC(N)=O)n2)c1,-,-,-,-,-
CCC(=O)Nc1ccc2nc(C3CC3)n(Cc3ccccc3)c(=O)c2c1,-,-,-,?,-
O=C(COc1ccccc1)NC1CCN(Cc2ccccc2)CC1,?,-,-,-,-
Cc1c(NC(=O)c2ccccc2N)cccc1C(=O)O,-,24.7,?,-,46.0
C/C(CC(C)(C)C1CCCCC1)=N\NC(N)=S,.,-,2.9µM,-,-
SMILES,Pf growth 48h,Cycloheximide cs,Pf growth 96h,NS1 inh,Shiga toxin inh
COc1cccc(N2C(=O)NC(=O)/C(=C/c3ccc4c(c3)Cc3ccccc3-4)C2=O)c1,-,19,-,.,-
CC(C)C(NC(=O)c1cccc(S(=O)(=O)N2CCOCC2)c1)C(=O)NCc1ccc(Cl)cc1 (centres undefined),?,.,-,.,.
Cn1nc(/C=C/c2ccccc2)ccc1=O,-,28.3,-,.,85.6
CCOC(=O)CN(C(=O)COc1nc(-c2ccccc2)cc(C)c1C#N)c1ccccc1,?,-,?,-,-
CN(C)S(=O)(=O)N1CCC(Oc2ccc(C(=O)NC3Cc4ccccc4C3)cc2)CC1,?,22,?,?,106
Cc1oc(-c2ccccc2F)nc1CS(=O)(=O)CC(=O)NCc1ccccc1Cl,-,-,-,-,-
O=C(C[n+]1cc(-c2ccccc2)n2c1CCCCC2)c1ccc(Cl)cc1,1.5µM,-,0.66µM,-,-
CCOc1cc(C2Nc3ccccc3NC3=C2C(=O)CC(C)(C)C3)ccc1OC(C)=O (centres undefined),-,-,?,-,-
Cc1cc2nc3c(nc2cc1C)C(O)=C3O,-,-,-,-,-
COc1ccc(C(=O)Oc2ccc(/C=N/NC(=O)c3cccnc3)cc2OC)cc1,-,.,-,.,.
Cc1cccc(NC(=O)CN2CCSc3ccccc32)c1,-,34,-,.,49
O=C(/C=C/c1ccc(N2CCCCC2)c([N+](=O)[O-])c1)c1ccc(O)cc1,?,46.7,?,-,54.9
CCOc1ccc(CN(C)C(=O)CNC(=O)C2CCCCC2)cc1,-,-,?,-,-

# Bioassay records as filed in PubChem.
